# Results taken from ChEMBL document CHEMBL4808148, “HDAC6 screening dataset using tau-based substrate in an enzymatic assay yields selective inhibitors and activators” (2021).
# Hit rate of the full screen: of about 5,600 compounds, about 390 (7%) showed an effect of 50% or more. Many of the other results were omitted from the sample, so strong results are more common in it than they were.
# Biological target: T1, Protein deacetylase HDAC6 (Homo sapiens) (UniProt Q9UBN7)
# T1 sequence (whole entry): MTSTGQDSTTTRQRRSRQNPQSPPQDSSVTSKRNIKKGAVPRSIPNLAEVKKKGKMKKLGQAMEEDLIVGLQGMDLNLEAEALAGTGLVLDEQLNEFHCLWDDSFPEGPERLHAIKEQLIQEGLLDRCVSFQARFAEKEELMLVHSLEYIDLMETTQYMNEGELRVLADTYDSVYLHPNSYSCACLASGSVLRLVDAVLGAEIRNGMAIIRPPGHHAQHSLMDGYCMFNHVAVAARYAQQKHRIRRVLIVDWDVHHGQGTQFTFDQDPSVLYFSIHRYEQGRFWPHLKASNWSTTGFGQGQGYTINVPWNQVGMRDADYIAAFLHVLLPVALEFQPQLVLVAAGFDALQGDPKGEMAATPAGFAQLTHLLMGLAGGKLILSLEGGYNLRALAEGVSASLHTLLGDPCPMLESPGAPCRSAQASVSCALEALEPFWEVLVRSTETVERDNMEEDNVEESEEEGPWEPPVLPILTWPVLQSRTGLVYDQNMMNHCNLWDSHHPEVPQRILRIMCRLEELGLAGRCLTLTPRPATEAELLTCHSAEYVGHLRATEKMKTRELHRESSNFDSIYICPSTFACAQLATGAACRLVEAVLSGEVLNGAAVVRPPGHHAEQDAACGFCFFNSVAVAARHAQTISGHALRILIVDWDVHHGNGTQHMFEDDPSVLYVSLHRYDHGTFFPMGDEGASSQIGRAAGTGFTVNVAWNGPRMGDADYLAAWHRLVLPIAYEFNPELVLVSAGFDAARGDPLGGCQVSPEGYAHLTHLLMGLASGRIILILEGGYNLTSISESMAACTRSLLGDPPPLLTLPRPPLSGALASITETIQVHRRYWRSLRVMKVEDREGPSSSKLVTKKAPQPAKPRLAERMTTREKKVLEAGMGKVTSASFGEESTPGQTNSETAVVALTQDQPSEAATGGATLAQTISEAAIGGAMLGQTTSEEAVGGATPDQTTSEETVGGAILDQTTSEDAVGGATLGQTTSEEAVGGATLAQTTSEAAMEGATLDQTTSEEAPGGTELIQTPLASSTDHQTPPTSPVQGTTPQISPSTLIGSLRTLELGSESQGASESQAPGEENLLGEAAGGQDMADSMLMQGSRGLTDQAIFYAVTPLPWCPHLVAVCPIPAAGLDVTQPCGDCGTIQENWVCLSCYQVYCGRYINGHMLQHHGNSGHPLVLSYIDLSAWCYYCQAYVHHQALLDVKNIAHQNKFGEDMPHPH
# Conditions: at 10 µM
row,SMILES,inhibition [%]
1,O=C1NC(=O)c2c1c1c3ccccc3n3c1c1c2c2ccccc2n1C1CCC3O1,1.84
2,CCOC(=O)c1ccc(-c2ccc(OC(=O)N(C)Cc3cccc(-c4ccncc4)c3)cc2)cc1,5
3,Fc1ccc(C(c2ccccc2)(c2ccccc2F)n2ccnc2)cc1 (configuration not stated),-9.89
4,CC(=O)N[C@H]1[C@@H](OC(C)C)O[C@H](COC(C)=O)[C@@H](OC(C)=O)[C@@H]1OC(C)=O,-0.18
5,C#CC[C@H](c1nc2cc(Cl)ccc2c(=O)n1Nc1ccccc1)N(CCCN)C(=O)c1cccc(Cl)c1F,11.7
6,CN1C[C@@H]2CN(c3ccc(-c4ccccc4)nn3)C[C@@H]2C1,10.2
7,O=C(NOCCO)c1ccc2cncn2c1Nc1ccc(I)cc1F,1.39
8,O=C1CCC(c2ccccc2)(C2CCN(Cc3ccc(I)cc3)CC2)C(=O)N1 (configuration not stated),-1.98
9,O=C(O)Cc1ccc(OCc2ccccc2)c(Cl)c1,-0.75
10,Cc1cccc(C)c1NC(=O)CN1CCCCCC1,16.5
11,CCOC(=O)c1ccc(N(C)c2csc(-c3ccccc3)n2)cc1,30.7
12,O=C(Nc1ccc(Cl)cc1)Nc1ccc(Cl)c(Cl)c1,52.2
13,CCN(CC)C(=O)C1(c2ccccc2)CC1CN (configuration not stated),-2.35
14,Cc1ncc(C[n+]2csc(CCOP(=O)(O)OP(=O)(O)O)c2C)c(N)n1,37.8
15,CN(C)[C@@H](CCOc1cccc2ccccc12)c1ccccc1,53
16,COc1ccc(C(=O)CCC(=O)O)c2ccccc12,0.61
17,CN1C(=O)N(c2ccc(C#N)c(C(F)(F)F)c2)C(=O)[C@@]1(CO)c1ccccc1,16.8
18,Brc1cc2c(cc1[C@@H]1Nc3ccccc3[C@@H]3C=CC[C@@H]31)OCO2.Brc1cc2c(cc1[C@H]1Nc3ccccc3[C@H]3C=CC[C@H]31)OCO2,2.38
19,CC1(O)C(O)C(CO)OC1n1ccc(N)nc1=O (configuration not stated),50.8
20,CC(C)(C)NCC(O)c1cc(Cl)c(N)c(C(F)(F)F)c1 (configuration not stated),16.6
21,O=c1cc(-c2ccc(O)c(O)c2)oc2cc(O)cc(O)c12,100

row,SMILES,inhibition [%]
1,O=C1NC(=S)NC(=O)C1C(=O)Nc1ccccc1,96.3
2,N[C@@H](CSCC(=O)O)C(=O)O,17.8
3,O=C(O)CC(S)C(=O)O (configuration not stated),18.6
4,O=C(OCC(COC(=O)c1cccnc1)(COC(=O)c1cccnc1)COC(=O)c1cccnc1)c1cccnc1,7.98
5,OCCN1CCN(CCCN2c3ccccc3Sc3ccc(C(F)(F)F)cc32)CC1,86.6
6,Nc1ccc(C(=O)OCC(O)CO)cc1 (configuration not stated),14.1
7,O=C1c2ccccc2-c2c(NCCc3ccccc3)c(=O)[nH]c3cccc1c23,14.4
8,COc1ccc(Nc2ccn(-c3ccccc3)n2)cc1,101
9,CCc1ccc(C2=CC(C)(C)Sc3ccc(C#Cc4ccc(C(=O)O)cc4)cc32)cc1,63
10,Brc1ccc(NC2C3CC4CC(C3)CC2C4)cc1 (configuration not stated),5.83
11,Cc1ccccc1N1CCN(S(=O)(=O)CC23CCC(C[C@@H]2NC(=O)[C@@H](N)CCS(C)(=O)=O)C3(C)C)CC1 (some centres not stated),2.99
12,COc1ccccc1OC(=O)CNC(=O)Cc1ccc(C(=O)c2ccc(C)cc2)n1C,27.4
13,COc1ccc(NS(=O)(=O)c2ccc(/N=N/c3ccc(O)c(C(=O)O)c3)cc2)nn1,35.8
14,N=C(Nc1ccccc1)Nc1ccccc1,15.5
15,COc1cc([C@@H]2c3cc4c(cc3[C@@H](O[C@@H]3O[C@@H]5CO[C@@H](C)O[C@H]5[C@H](O)[C@H]3O)[C@H]3COC(=O)[C@H]23)OCO4)cc(OC)c1OP(=O)(O)O,5.48
16,CC1(C)[C@H]2CC[C@@]1(C)[C@H](O)[C@@H]2O (racemic),31.2
17,CCC(C)c1ccc(NC(=O)Cn2cnc3c2c(=O)n(C)c(=O)n3C)cc1 (configuration not stated),18.1
18,NC(=S)N/N=C/c1ccncc1,22.9
19,CC1(N2CCC(n3c([C@H]4CCCNC4)nc4ccccc43)CC2)CCCCCCC1,-2.41
20,CC(C)(C)c1cc(C(C)(C)C)c2c(c1)C(O)(C(F)(F)F)C(=O)O2 (racemic),-6.8
21,CCOc1cc2ncc(C#N)c(Nc3ccc(F)c(Cl)c3)c2cc1NC(=O)/C=C/CN(C)C,36.7

row,SMILES,inhibition [%]
1,CCC(CC)n1ccc2c(C(=O)NCc3c(C)cc(C)[nH]c3=O)cc(C#N)cc21,15.2
2,CC[C@H](C)[C@H]1O[C@]2(C=C[C@@H]1C)C[C@@H]1C[C@@H](C/C=C(\C)[C@@H](O[C@H]3C[C@H](OC)[C@@H](O[C@H]4C[C@H](OC)[C@@H](O)[C@H](C)O4)[C@H](C)O3)[C@@H](C)/C=C/C=C3\CO[C@@H]4[C@H](O)C(C)=C[C@@H](C(=O)O1)[C@]34O)O2,-4.72
3,COc1cc(OC)c(/C=C/S(=O)(=O)Cc2ccc(OC)c(OP(=O)(O)O)c2)c(OC)c1,6.33
4,CCOC(=O)[C@H](CCc1ccccc1)N[C@@H](C)C(=O)N1Cc2cc(OC)c(OC)cc2C[C@H]1C(=O)O,-0.68
5,C[S+](CC[C@H](N)C(=O)[O-])C[C@H]1O[C@@H](n2cnc3c(N)ncnc32)[C@H](O)[C@@H]1O (some centres not stated),5.35
6,Cn1ncnc1COc1nn2c(-c3c(F)cccc3F)nnc2cc1C1CCC1,3.27
7,CNC(=O)Oc1ccccc1OC(C)C,19.4
8,CCO[C@@H]1OC(=O)C[C@@H]1NC(=O)[C@@H]1CCCN1C(=O)[C@@H](NC(=O)c1ccc(N)c(Cl)c1)C(C)(C)C,12.6
9,Cc1cc(/C=c2/sc3nc4ccccc4n3c2=O)c(C)n1-c1ccccc1,-0.72
10,COc1cc(OC)cc(-c2ccc3c(-c4ccc(F)cc4)n[nH]c3n2)c1,81.7
11,O=C(Nc1cc(-c2ccccc2)nn1-c1ccccc1)c1ccc([N+](=O)[O-])cc1,23
12,C[C@@H](O[C@H]1OCCN(Cc2nn[nH]c2CN(C)C)[C@H]1c1ccc(F)cc1)c1cc(C(F)(F)F)cc(C(F)(F)F)c1,12.9
13,CN[C@H]1C[C@@H](N)[C@H](O)[C@@H](O[C@@H]2O[C@H](CO)[C@H](O)[C@@H]3OC4(O[C@H]23)O[C@H]([C@@H](N)CO)[C@H](O)[C@H](O)[C@H]4O)[C@@H]1O (some centres not stated),6.11
14,Cc1nc[nH]c1CCN,0.18
15,Cn1cc(C(=O)c2cccc3ccccc23)cc1C(=O)O,25
16,CCCOc1ccc2c(c1)CC[C@@H]1[C@@H]2CC[C@]2(C)[C@@H](OC)CC[C@@H]12,-9.5
17,NC(=O)c1cc[n+](CC2=C(C(=O)[O-])N3C(=O)[C@@H](NC(=O)Cc4cccs4)[C@H]3SC2)cc1,-9.58
18,CC(=O)NCCNc1cc(Cl)nn2c(-c3cccc(S(=O)(=O)N(C)C)c3)c(C)nc12,15.6
19,CCOCOC[C@H](C[C@H](C)C(=O)NO)NC(=O)c1ccc(Oc2ccccc2)cc1,25.9
20,CN1CCN(c2ccc3[nH]c(-c4ccc5[nH]c(-c6ccc(O)cc6)nc5c4)nc3c2)CC1,64
